A word on the AC50: it is the concentration at which the activity in the assay is half-maximal.

These results are taken from PubChem BioAssay (EPA / NIEHS).

Records with an inconclusive call do not appear. Calls of active or inactive are those of the source. How the source made its calls, unless noted: active means hit-call score of the fitted dose curve at least 0.9, where 1 is the maximum; inactive means score below 0.9.

For assay [1], the target named is human Retinoid X Receptor beta (RXRb), RXRB (gene 6257) (UniProt P28702). The experiment in a line: ATG_RXRb_TRANS: Attagene TRANS-FACTORIAL HepG2 Assay for human Retinoid X Receptor beta (RXRb) (AID 2283013; active means hit-call score of the fitted dose curve at least 0.9, where 1 is the maximum). The method, boiled down:
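Multiplexed TRANS reporter assay in HepG2; 24 h dosing; reporter mRNA by RT-PCR/CE fluorescence; gain-of-signal relative to DMSO.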

The target in assay [2] is human Thyroid Receptor alpha (THRa1), THRA (gene 7067) (UniProt P10827). Description: ATG_THRa1_TRANS: Attagene TRANS-FACTORIAL HepG2 Assay for human Thyroid Receptor alpha (THRa1) (AID 2283014; active means hit-call score of the fitted dose curve at least 0.9, where 1 is the maximum). The method, boiled down: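 HepG2 cells transiently transfected with multiplexed GAL4-UAS reporter units for exogenous chimeric THRa1-Gal4; reporter mRNA measured 24 h after dosing by RT-PCR, 6-FAM labelling, HpaI digestion and capillary electrophoresis. Gain-of-signal fitted versus DMSO baseline.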
Chain of human Thyroid Receptor alpha (THRa1), THRA (gene 7067) (P10827 whole entry, looked up, the tested form may be a part): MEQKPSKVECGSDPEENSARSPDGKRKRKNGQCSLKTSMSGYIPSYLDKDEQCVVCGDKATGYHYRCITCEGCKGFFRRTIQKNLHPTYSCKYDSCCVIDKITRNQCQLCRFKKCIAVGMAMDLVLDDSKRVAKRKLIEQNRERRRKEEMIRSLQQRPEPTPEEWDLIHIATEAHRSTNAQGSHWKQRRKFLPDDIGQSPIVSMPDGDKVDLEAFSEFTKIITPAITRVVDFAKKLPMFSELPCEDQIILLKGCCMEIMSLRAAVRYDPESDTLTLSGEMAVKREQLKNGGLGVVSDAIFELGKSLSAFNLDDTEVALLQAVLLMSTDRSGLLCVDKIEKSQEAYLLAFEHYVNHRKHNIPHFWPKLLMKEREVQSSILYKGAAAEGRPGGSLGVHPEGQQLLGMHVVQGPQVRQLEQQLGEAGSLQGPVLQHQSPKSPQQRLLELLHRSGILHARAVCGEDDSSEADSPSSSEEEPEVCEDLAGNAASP

Read-out in assay [3]: E-selectin (Homo sapiens) (UniProt P16581)
The experiment in a line: BSK_3C_Eselectin: BioMAP Diversity Plus: 3C Assay for Eselectin Biomarker Activity (AID 2283015).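 On outcome: cell surface E-selectin protein quantified by ELISA 24 h after dosing.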 As to conditions: primary human endothelial cells (HUVEC); actives raise or lower the signal. The method, boiled down:
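Primary human umbilical vein endothelial cells (3C system) were dosed with chemical and cell-surface E-selectin measured by ELISA 24 h later. Bidirectional curve fitting used DMSO as negative control and baseline.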

Read-out in assay [4]: Interleukin-1 alpha (IL1a), IL1A (gene 3552)
Description: BSK_BE3C_IL1a: BioMAP Diversity Plus: BE3C Assay for Interleukin-1 alpha (IL1a) Biomarker Activity (AID 2283016). As to conditions: primary human bronchial epithelial cells; actives raise or lower the signal. The method, boiled down:
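Cultures of primary human bronchial epithelial cells receive test chemical. After 24 h, IL-1a is quantified by ELISA, while parallel wells are fixed in TCA and SRB-stained for total protein. Changes in either direction are fitted relative to DMSO.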

Read-out in assay [5]: Monocyte Chemoattractant Protein-1 (MCP1), CCL2 (gene 6347)
Description: BSK_3C_MCP1: BioMAP Diversity Plus: 3C Assay for Monocyte Chemoattractant Protein-1 (MCP1) Biomarker Activity (AID 2283017). As to conditions: primary human endothelial cells (HUVEC); actives raise or lower the signal. The method, boiled down: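 Primary human umbilical vein endothelial cells (3C system) were exposed to test chemical for 24 h, after which MCP-1 was quantified by ELISA. Activity was fitted bidirectionally against DMSO as negative control and baseline.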

Read-out in assay [6]: Monocyte Chemoattractant Protein-1 (MCP1), CCL2 (gene 6347)
Description: BSK_4H_MCP1: BioMAP Diversity Plus: 4H Assay for Monocyte Chemoattractant Protein-1 (MCP1) Biomarker Activity (AID 2283018). The following applies: primary human endothelial cells (HUVEC); actives raise or lower the signal. The method, boiled down: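 Readout: MCP-1 ELISA on compound-treated HUVEC, sampled 24 h post-dosing. Baseline and negative control DMSO; bidirectional fit. Overt toxicity checked alongside by sulforhodamine B protein staining at time of biomarker measurement.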

Read-out in assay [7]: Human Leukocyte Antigen - DR isotype (HLADR), HLA-DRA (gene 3122)
The experiment in a line: BSK_3C_HLADR: BioMAP Diversity Plus: 3C Assay for Human Leukocyte Antigen - DR isotype (HLADR) Biomarker Activity (AID 2283019). The following applies: primary human endothelial cells (HUVEC); actives raise or lower the signal. An outline of the steps: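 Primary human umbilical vein endothelial cells (3C system) were dosed with compound and cell-surface HLA-DR was quantified by ELISA at 24 h. Activity was fitted bidirectionally against DMSO as negative control and baseline.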

Read-out in assay [8]: Interleukin-8 (IL8), CXCL8 (gene 3576)
The experiment in a line: BSK_3C_IL8: BioMAP Diversity Plus: 3C Assay for Interleukin-8 (IL8) Biomarker Activity (AID 2283020). The following applies: primary human endothelial cells (HUVEC); actives raise or lower the signal. An outline of the steps:
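Human vascular endothelial cells (umbilical vein) in the 3C system; IL-8 level detected by ELISA at 24 h post-dose, with DMSO as baseline.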

Read-out in assay [9]: Monokine induced gamma interferon (MIG), CXCL9 (gene 4283)
The experiment in a line: BSK_3C_MIG: BioMAP Diversity Plus: 3C Assay for Monokine induced gamma interferon (MIG) Biomarker Activity (AID 2283021). As to conditions: primary human endothelial cells (HUVEC); actives raise or lower the signal. The method, boiled down: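 After 24 h of treatment, human umbilical vein endothelial cultures (3C system) had their MIG biomarker level determined by ELISA, with DMSO serving as negative control.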

Read-out in assay [10]: Matrix Metallopeptidase 1 (MMP1), MMP1 (gene 4312)
Description: BSK_BE3C_MMP1: BioMAP Diversity Plus: BE3C Assay for Matrix Metallopeptidase 1 (MMP1) Biomarker Activity (AID 2283024). As to conditions: primary human bronchial epithelial cells; actives raise or lower the signal. The method, boiled down: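 Dose cells, wait 24 h, run MMP1 ELISA; cells are human bronchial epithelial primaries. Both increases and decreases relative to DMSO counted.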

The nature of assay [11]: BSK_3C_Vis: BioMAP Diversity Plus: 3C Assay for Morphology Visualization (AID 2283025).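 Further: fitted both ways so gain or loss versus DMSO counts.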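 On AC50: light microscopy image of cell morphology used as background control.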 The following applies: primary human endothelial cells (HUVEC). An outline of the steps: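 Endothelial cells from human umbilical vein were treated with test chemicals for 24 h and inspected by light microscopy for changes in cell conformation.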
Read-out in assay [12]: Pselectin, SELP (gene 6403)
Description: BSK_4H_Pselectin: BioMAP Diversity Plus: 4H Assay for Pselectin Biomarker Activity (AID 2283026). The following applies: primary human endothelial cells (HUVEC); actives raise or lower the signal. An outline of the steps:
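Human vascular endothelium from umbilical vein; P-selectin measured by ELISA at 24 h post-dose, with cytotoxicity checked by sulforhodamine B total-protein staining in parallel cultures (0.1% SRB after 10% TCA fixation, read at 560 nm).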

A short description of assay [13]: BSK_4H_SRB: Viability Assessment in the BioMAP Diversity Plus: 4H Assay (AID 2283027).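 Further: cells exposed to compound for 24 h before staining.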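 On AC50: curves fitted both ways versus DMSO so AC50 may be loss or gain.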 As to conditions: primary human endothelial cells (HUVEC). The method, boiled down:
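Human umbilical vein endothelial cells were dosed with chemical and, after 24 h, fixed with 10% TCA, stained with 0.1% sulforhodamine B, and read at 560 nm to give total protein as a cytotoxicity measure. Bidirectional fitting relative to DMSO control.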

Read-out in assay [14]: Thrombomodulin, THBD (gene 7056)
The experiment in a line: BSK_3C_Thrombomodulin: BioMAP Diversity Plus: 3C Assay for Thrombomodulin Biomarker Activity (AID 2283029). As to conditions: primary human endothelial cells (HUVEC); actives raise or lower the signal. An outline of the steps:
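Thrombomodulin ELISA, human primary HUVEC, 24 h post-dose; data fitted in both directions relative to DMSO.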

Read-out in assay [15]: Urokinase-type plasminogen activator receptor (uPAR), PLAUR (gene 5329)
Description: BSK_4H_uPAR: BioMAP Diversity Plus: 4H Assay for Urokinase-type plasminogen activator receptor (uPAR) Biomarker Activity (AID 2283030). The following applies: primary human endothelial cells (HUVEC); actives raise or lower the signal. An outline of the steps:
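Primary human umbilical vein endothelial cells were exposed to chemical for 24 h before cell-surface uPAR was quantified by ELISA. Activity was fitted bidirectionally against the DMSO negative control baseline.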

Assay [16] concerns the target human Vitamin D Receptor (VDR), VDR (gene 7421) (UniProt P11473). The experiment in a line: ATG_VDR_TRANS: Attagene TRANS-FACTORIAL HepG2 Assay for human Vitamin D Receptor (VDR) (AID 2283022; active means hit-call score of the fitted dose curve at least 0.9, where 1 is the maximum). The method, boiled down: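 HepG2 cells were transiently transfected with multiple GAL4-UAS reporter units, so signal reflects exogenous chimeric receptor-Gal4 activity. After 24 h compound exposure, reporter mRNA was measured by RT-PCR, fluorescent labelling and capillary electrophoresis, fitted for gain of signal versus DMSO.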

The target in assay [17] is human RAR-related Orphan Receptor gamma (RORg), RORC (gene 6097) (UniProt P51449). The experiment in a line: ATG_RORg_TRANS: Attagene TRANS-FACTORIAL HepG2 Assay for human RAR-related Orphan Receptor gamma (RORg) (AID 2283011; active means hit-call score of the fitted dose curve at least 0.9, where 1 is the maximum). An outline of the steps: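 Readout: reporter transcript induction (RT-PCR, fluorescent primer extension, capillary electrophoresis) after 24 h compound exposure of transiently transfected HepG2 cells carrying a RORg-Gal4 chimera and GAL4-UAS reporters; DMSO served as baseline, with increasing signal fitted.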
Chain of human RAR-related Orphan Receptor gamma (RORg), RORC (gene 6097) (P51449 whole entry, looked up, the tested form may be a part): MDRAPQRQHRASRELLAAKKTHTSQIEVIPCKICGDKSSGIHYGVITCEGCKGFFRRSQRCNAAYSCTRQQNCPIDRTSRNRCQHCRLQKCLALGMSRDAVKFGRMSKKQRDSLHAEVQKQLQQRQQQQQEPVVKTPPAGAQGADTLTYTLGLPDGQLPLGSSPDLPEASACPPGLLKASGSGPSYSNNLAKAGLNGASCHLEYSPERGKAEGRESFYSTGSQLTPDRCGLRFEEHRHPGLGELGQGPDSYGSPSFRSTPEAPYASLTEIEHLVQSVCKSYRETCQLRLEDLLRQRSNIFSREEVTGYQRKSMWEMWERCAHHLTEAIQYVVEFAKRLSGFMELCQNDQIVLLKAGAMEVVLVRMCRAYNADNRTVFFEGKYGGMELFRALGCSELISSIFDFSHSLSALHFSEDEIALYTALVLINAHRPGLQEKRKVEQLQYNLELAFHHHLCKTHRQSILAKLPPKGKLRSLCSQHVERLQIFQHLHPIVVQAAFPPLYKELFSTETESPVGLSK

The nature of assay [18]: BSK_3C_SRB: Viability Assessment in the BioMAP Diversity Plus: 3C Assay (AID 2283023).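 Further: fitted both ways against DMSO so a hit may be signal rise or drop.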 The following applies: primary human endothelial cells (HUVEC). The method, boiled down: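 Primary human umbilical vein endothelial cells in the 3C system were read 24 h after compound dosing. Total protein was stained with 0.1% sulforhodamine B after 10% TCA fixation and read at 560 nm, with bidirectional fitting against DMSO as baseline.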

Assay [19] is described as follows: BSK_BE3C_SRB: Viability Assessment in the BioMAP Diversity Plus: BE3C Assay (AID 2283028).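 On AC50: fitted both ways so AC50 may mark signal gain or loss versus DMSO.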 As to conditions: primary human bronchial epithelial cells. The method, boiled down: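 Human primary bronchial epithelial cells were exposed to test chemicals for 24 h. Total protein in parallel cultures was then measured by staining with 0.1% sulforhodamine B after 10% TCA fixation, with absorbance read at 560 nm. Activity was fitted bidirectionally against DMSO.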

Chain of human Retinoid X Receptor beta (RXRb), RXRB (gene 6257) (P28702 whole entry, looked up): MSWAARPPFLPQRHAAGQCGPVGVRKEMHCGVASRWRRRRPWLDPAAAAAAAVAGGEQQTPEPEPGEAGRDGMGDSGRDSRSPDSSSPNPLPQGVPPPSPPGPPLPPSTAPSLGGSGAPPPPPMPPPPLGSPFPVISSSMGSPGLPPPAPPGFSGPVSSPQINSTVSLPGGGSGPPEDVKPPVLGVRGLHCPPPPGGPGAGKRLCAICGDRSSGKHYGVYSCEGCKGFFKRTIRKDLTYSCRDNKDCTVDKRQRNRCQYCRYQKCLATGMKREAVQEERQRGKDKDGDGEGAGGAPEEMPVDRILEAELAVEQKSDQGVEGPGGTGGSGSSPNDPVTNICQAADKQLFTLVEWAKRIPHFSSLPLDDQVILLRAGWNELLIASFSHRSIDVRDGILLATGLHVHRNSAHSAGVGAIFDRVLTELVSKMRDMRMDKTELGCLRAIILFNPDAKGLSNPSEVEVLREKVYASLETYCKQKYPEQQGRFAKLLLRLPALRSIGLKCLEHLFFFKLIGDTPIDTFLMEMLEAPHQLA
Chain of human Vitamin D Receptor (VDR), VDR (gene 7421) (P11473 whole entry, looked up, the tested form may be a part): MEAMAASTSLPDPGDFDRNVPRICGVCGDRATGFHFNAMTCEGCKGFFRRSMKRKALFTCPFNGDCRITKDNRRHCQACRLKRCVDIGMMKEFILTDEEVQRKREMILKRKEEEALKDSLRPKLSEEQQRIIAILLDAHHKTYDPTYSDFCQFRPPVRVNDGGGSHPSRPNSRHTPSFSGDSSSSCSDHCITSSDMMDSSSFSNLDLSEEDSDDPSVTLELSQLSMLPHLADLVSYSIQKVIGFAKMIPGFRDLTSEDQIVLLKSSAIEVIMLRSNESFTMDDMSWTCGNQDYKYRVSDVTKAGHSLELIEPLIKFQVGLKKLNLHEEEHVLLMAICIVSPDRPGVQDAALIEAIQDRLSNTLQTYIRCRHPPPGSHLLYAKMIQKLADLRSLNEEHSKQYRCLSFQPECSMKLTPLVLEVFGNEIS
Chain of E-selectin (Homo sapiens) (P16581 whole entry, looked up): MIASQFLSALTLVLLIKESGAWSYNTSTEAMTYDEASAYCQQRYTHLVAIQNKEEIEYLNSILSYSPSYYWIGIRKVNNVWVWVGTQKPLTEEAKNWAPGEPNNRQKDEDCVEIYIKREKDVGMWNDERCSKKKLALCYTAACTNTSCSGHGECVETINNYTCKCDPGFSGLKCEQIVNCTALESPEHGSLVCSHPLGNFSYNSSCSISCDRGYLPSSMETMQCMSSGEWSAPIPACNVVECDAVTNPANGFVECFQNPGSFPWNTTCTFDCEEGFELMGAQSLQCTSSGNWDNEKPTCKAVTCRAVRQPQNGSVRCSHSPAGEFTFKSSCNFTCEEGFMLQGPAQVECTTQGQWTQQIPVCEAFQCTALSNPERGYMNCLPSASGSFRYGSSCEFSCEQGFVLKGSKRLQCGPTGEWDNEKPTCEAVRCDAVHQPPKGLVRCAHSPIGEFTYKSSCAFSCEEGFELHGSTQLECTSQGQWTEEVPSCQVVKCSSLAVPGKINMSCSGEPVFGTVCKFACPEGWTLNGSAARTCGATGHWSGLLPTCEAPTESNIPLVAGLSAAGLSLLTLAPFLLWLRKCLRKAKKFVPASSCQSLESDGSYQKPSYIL

As to `Oc1ccc2ccccc2c1N=Nc1ccccc1`, the AC50 in assay [1] is 6.33 µM (active); in assay [10] it was 3.97 µM (active). The molecule was classed as inactive in [2], in assay [3], in [4], in [5], in assay [6] and in assay [7]. Also, the outcome in assay [8], in assay [9], in assay [11], in [12], in assay [13] and in assay [14] was inactive. In addition, the outcome in assay [15] was inactive.
As for `COc1cccc2c1C(=O)c1c(O)c3c(c(O)c1C2=O)C[C@@](O)(C(=O)CO)C[C@@H]3O[C@H]1C[C@H](N)[C@H](O)[C@H](C)O1`, the figures for the AC50 in assay [1] and in [2] were 0.0616 µM (active) and 32.9 µM (active), respectively. The molecule was called inactive in assay [16].
For the molecule `CCCCc1ccc2c(n1)[C@@H](c1ccc(OC)cc1C[C@H](C)C(=O)O)[C@H](C(=O)O)[C@H]2c1ccc2c(c1)OCO2`, the result in assay [17], in assay [3], in assay [4], in assay [5], in assay [6] and in assay [7] was inactive. In addition, the result in assay [8], in [18], in assay [10], in assay [11], in assay [12] and in assay [13] was inactive. Further, the outcome in assay [19], in assay [14] and in [15] was inactive.
`COCCOC[C@H](CC1(C(=O)NC2CCC(C(=O)O)CC2)CCCC1)C(=O)Oc1ccc2c(c1)CCC2` (stereo not given in full): the outcome in assay [3], in [4], in [5], in assay [6], in assay [7] and in assay [8] was inactive. Moreover, the call in [16], in assay [10], in assay [11], in assay [12], in [13] and in assay [19] was inactive. Moreover, the result in assay [14] and in assay [15] was inactive.
Consider `CN[C@H]1CC[C@@H](c2ccc(Cl)c(Cl)c2)c2ccc(S(N)(=O)=O)cc21`, for which the AC50 in [3] was 30.6 µM (active); in assay [4] it was 30.3 µM (active); in assay [5], 27.5 µM (active); in assay [6] it was 20 µM (active); in assay [7] it was 14.7 µM (active); in [8], 23.9 µM (active). In addition, the AC50 in [18] was 16 µM (active); in [10] it was 31.8 µM (active); in assay [11] it was 14.4 µM (active); in assay [12], 9.02 µM (active); in assay [13], 18.2 µM (active); in assay [19], 34 µM (active). In addition, the results for the AC50 in [14] and in assay [15] were 4.65 µM (active) and 20 µM (active), respectively.
Turning to `CCCCCCCCCCCC(=O)OC`, the half-maximal activity concentration (AC50) in assay [1] was 57.9 µM (active). Besides, the outcome in assay [3], in assay [4], in assay [5], in assay [6], in assay [7] and in assay [8] was inactive. Further, the outcome in [9], in [16], in [10], in assay [11], in assay [12] and in assay [13] was inactive. The outcome in assay [19], in [14] and in assay [15] was inactive.
For `CCOC(=O)CCC(=O)OCC`, the result in assay [3], in assay [4], in assay [5], in assay [6], in assay [7] and in [8] was inactive. Besides, the outcome in assay [10], in assay [11], in assay [12], in assay [13], in [19] and in assay [14] was inactive. Moreover, in assay [15], the result was inactive.
On to `CC1=C(/C=C/C(C)=C/C=C/C(C)=C/CO)C(C)(C)CCC1`, for which the results for the AC50 in [1], in assay [3] and in assay [7] were 0.474 µM (active), 19.3 µM (active) and 25.3 µM (active), respectively. Moreover, the outcome in assay [4], in [5], in [6], in assay [8], in [16] and in assay [10] was inactive. Besides, the result in assay [11], in assay [12], in assay [13], in assay [14] and in assay [15] was inactive.
As to `Clc1cc(Cl)c(Cl)cc1Cl`, the result in assay [3], in assay [4], in assay [5], in [6], in [7] and in assay [8] was inactive. Moreover, the outcome in assay [10], in [11], in assay [12], in [13], in assay [14] and in assay [15] was inactive.
`O=C(O)Cc1ccccc1Nc1c(Cl)cccc1Cl`: the outcome in assay [3], in [4], in assay [5], in assay [6], in assay [7] and in assay [8] was inactive. The result in assay [16], in [18], in assay [10], in assay [11], in assay [12] and in assay [13] was inactive. In addition, the outcome in assay [14] and in assay [15] was inactive.
